This is a sample that favours compounds with a hit; in the whole collection about 12% have one here.
G9a inh: qHTS Assay for Inhibitors of Histone Lysine Methyltransferase G9a | Histone-lysine N-methyltransferase EHMT2 (Homo sapiens), Q96KQ7 | G9a H3K9 monomethylation, AlphaScreen, 2 h | Potency, µM (top dose mostly 102 µM), inactives show at the highest dose activity, negative = inhibition, hits mostly inhibitors | hit rate 8.8% among 350,000 | AID 504332, 2011; also: % is scaled to controls: 0 for no effect and ±100 for the full control effect; nearly all actives have a fitted effect of over 75% in size
Target sequence (Q96KQ7 913-1193 limits assumed): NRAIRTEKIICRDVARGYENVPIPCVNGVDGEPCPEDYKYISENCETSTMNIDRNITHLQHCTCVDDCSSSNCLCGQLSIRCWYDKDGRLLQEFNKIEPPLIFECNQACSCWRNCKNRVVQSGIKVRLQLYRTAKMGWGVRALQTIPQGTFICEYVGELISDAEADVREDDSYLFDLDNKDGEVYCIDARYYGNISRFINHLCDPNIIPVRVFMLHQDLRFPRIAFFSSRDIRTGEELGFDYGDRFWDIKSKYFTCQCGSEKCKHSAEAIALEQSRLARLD
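Enzyme 20 nM + cpd, 15 min RT; add b-H3K9 pep 500 nM / SAM 20 uM; 2 h RT; anti-H3K9me1 Ab 0.5 ug/mL + SA donor / anti-rabbit acceptor beads 20 ug/mL each, 10 min; AlphaScreen read.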
JMJD2A Tudor inh: qHTS Assay for Inhibitors of JMJD2A-Tudor Domain. Potency, µM (series often up to 114 µM), for inactives: top-dose activity change, negative = inhibition, hits mostly inhibitors. AlphaScreen JMJD2A-Tudor / H3K4me3 peptide binding. hit rate 4.4% among 390,000. Lysine-specific demethylase 4A (Homo sapiens), O75164; also: % is scaled to controls: 0 for no effect and ±100 for the full control effect; nearly all actives have a fitted effect of over 50% in size
BAZ2B block: qHTS Assay for Inhibitors of BAZ2B; Potency, µM (top dose mostly 114 µM), for inactives: at the top dose activity change, negative = inhibition, usual class: inhibitors; AlphaScreen BAZ2B-H3K14Ac peptide displacement; Bromodomain adjacent to zinc finger domain protein 2B (Homo sapiens), Q9UIF8; hit rate 4.4% among 360,000; also: % is scaled to controls: 0 for no effect and ±100 for the full control effect; nearly all actives have a fitted effect of over 60% in size
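BAZ2B 50 nM plus b-H3(5-23)K14Ac 50 nM, PBS pH 7.4/0.01% Tween-20, 30 min RT; compound added (max 110 uM), 30 min RT; streptavidin donor/Ni-chelate acceptor beads 10 ug/mL final, 20 min dark; AlphaScreen read.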
Sfp PPTase inh: qHTS Assay for Inhibitors of Bacillus subtilis Sfp phosphopantetheinyl transferase (PPTase) | hit rate 3.5% among 310,000 | Biochemical Sfp PPTase activity, qHTS | Potency, µM, without a hit: largest response in the series, negative = inhibition, most hits filed as inhibitors | 4'-phosphopantetheinyl transferase ffp (Bacillus subtilis), Q9F4F7;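 also: the enzyme is Sfp with the accession as filed and its product quenches rhodamine fluorescence; 0% = enzyme reaction without inhibitor and -100% = no enzyme wells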
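Sfp 15 nM + cpd, 15 min RT; start w/ rhodamine-CoA 5 uM, BHQ-2-YbbR 12.5 uM (final); 50 mM Hepes pH 7.6, 10 mM MgCl2, 0.01% NP-40, 0.01% BSA; read 525/598 nm at 0 and 30 min.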
HP1b chromo inh: HTS for Inhibitors of HP1-beta Chromodomain Interactions with Methylated Histone Tails; AlphaScreen HP1-beta / biotin-H3K9me3 peptide binding; Potency, µM (titrated, usually from 114 µM), without a hit: at the top dose activity change, negative = inhibition, hits mostly inhibitors; hit rate 0.56% among 390,000; also: nearly all actives have a fitted effect of over 70% in size
Target sequence (P83916 whole entry, looked up): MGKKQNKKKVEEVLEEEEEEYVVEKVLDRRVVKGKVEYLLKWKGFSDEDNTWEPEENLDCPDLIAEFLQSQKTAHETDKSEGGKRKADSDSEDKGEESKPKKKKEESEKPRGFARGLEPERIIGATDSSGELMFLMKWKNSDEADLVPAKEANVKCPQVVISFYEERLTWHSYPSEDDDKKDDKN
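Compound inhibition of the preformed complex between 50 nM HP1-beta and 50 nM biotinylated H3K9me3 peptide was read by AlphaScreen. Buffer was PBS pH 7.4 with 0.01% Tween-20. Incubations ran 30 min at room temperature, with 10 ug/mL donor/acceptor beads.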
* = called active by the depositor; ? = inconclusive; . = no result shown; ! = not confirmed by another sample; [ ] = dose if it differs, or a comment. Calls follow the shape of the dose curve; as a rule, active = well fitted curve in the direction sought with a large enough effect; inconclusive = small, poorly fitted or top-dose-only effect, or another doubt; inactive = no such curve, though single readings can be large; an effect the other way counts as inactive or inconclusive. Potency is read from the fitted curve at half-maximal effect.

SMILES | G9a inh | JMJD2A Tudor inh | BAZ2B block | Sfp PPTase inh | HP1b chromo inh
CN(CC(=O)Nc1cccc(F)c1)C(=O)c1ccccc1CCc1ccccc1 | -1% | -16% | 2% | . | 24%
COc1ccc([C@H]2C(C#N)=C([S-])N[C@](C)(O)[C@@H]2[n+]2ccccc2)cc1 | 14µM* | 56µM* | -25% | 25µM* | -3%
CCOC(=O)N1CCN(C(=O)c2cc3n(n2)C(C(F)(F)F)CC(c2ccc4c(c2)OCO4)N3)CC1 (configuration not stated) | 76% | -15% | 5% | 0% | 1%
CS(=O)(=O)N(CC(=O)NCc1ccco1)c1ccc(OCc2ccccc2)cc1 | . | ? | 71µM* | ? | ?
COc1ccc(-n2cc(-c3ccccc3)c3c(N4CCCC(C)C4)ncnc32)cc1 (configuration not stated) | -46%[59 µM] | ? | ? | . | 1%
CCN(CC)C(=O)CSc1nc(C)cc(-c2cccs2)c1C#N | 10µM* | 56µM* | -16% | 40µM* | 2%
CC1=CC(c2ccccc2)n2ncnc2N1 (configuration not stated) | . | -4% | . | . | 42%
CCCCN1CC(COCc2ccccc2)Oc2cccc(Oc3ccc(C)cc3)c2S1(=O)=O (configuration not stated) | . | -6% | . | . | 66%
CC(=O)Nc1sc2c(c1C(c1ccccc1)N1CCOCC1)CCCC2 (configuration not stated) | -21%[59 µM] | -32% | -10% | 1% | 12%
O=C(CCNC(=O)OCC1c2ccccc2-c2ccccc21)NOCc1ccccc1 | . | 12% | . | . | 65%
CN1c2ccccc2C(C)(C)[C@]12C=Cc1cc(O)ccc1O2 | ? | 56µM* | 40µM* | -15% | ?
C/C(=N\NC(=O)Cc1c(F)cccc1Cl)c1cccnc1 | 50µM* | -13% | -2% | -5% | 58%
CCc1c(C)sc(NC(=O)CSc2nc3c(c(C(F)(F)F)n2)CCc2ccccc2-3)c1C#N | ? | -13% | -1% | 45µM* | -4%
Cn1c2cc(C(=O)O)sc2c2cnn(Cc3ccccc3F)c(=O)c21 | . | -25% | . | . | .
O=c1ccc2c(o1)/C(=C/C=C(Cl)Cl)CCC2 | ? | 6%[57.1 µM] | 47% | 40µM* | 22%
Cc1cc(=O)[nH]c(-n2ncc(C#N)c2N)n1 | 2.8µM* | 1.6µM* | . | 56µM* | 13%
CN1CCN(CC/C=C2/c3ccccc3Sc3ccc(S(=O)(=O)N(C)C)cc32)CC1 | 50µM*! | ? | ? | -19% | -13%
O=C(COC(=O)c1ccc(Br)o1)NCc1ccco1 | . | 79µM* | . | . | -7%
Cc1ccc(CNC(=O)c2ccc(-n3cccc3)cc2)cc1 | ? | 40µM* | 25µM* | 4% | 22µM*
CSc1ccccc1NC(=O)C(C)N(C)CC(=O)N1CCN(Cc2ccccc2)CC1 (configuration not stated) | . | 10µM* | . | . | ?
O=C(CC1Sc2ccccc2NC1=O)Nc1cccc(C(=O)O)c1 (configuration not stated) | 40µM* | 50µM* | 56µM* | -23% | ?
Cc1ccsc1CN(C(=O)c1ccccc1)C1CCS(=O)(=O)C1 (configuration not stated) | 18% | -3% | -4% | 11% | 24%
N#Cc1ccc(CSc2nnc(Nc3ccccc3)s2)cc1 | 11%[59 µM] | -11% | 4% | -9% | 23%
CCC(C)NC(=O)C(NS(=O)(=O)c1cccc2nsnc12)c1ccccc1 (configuration not stated) | 23% | -18% | 8% | 15% | -13%
O=C(N=Nc1c(O)n(Cc2ccccc2)c2ccccc12)c1ccncc1 | . | -26% | 35µM* | -16% | 13%
